This is an account of results in publication PMC7862700, “An all-to-all approach to the identification of sequence-specific readers for epigenetic DNA modifications on cytosine”.

Holding throughout (test): DAPPL (digital affinity profiling via proximity ligation, sequencing); 10 mM Tris-HCl pH 7.5, 50 mM NaCl, 1 mM DTT, 4% glycerol, room temperature, 30 min; GST-TFs on glutathione beads, 16-mer random dsDNA library, 0.1% formaldehyde crosslink after washing; high values mean tight binding
One experiment concerns the target T1, FLI1 (Homo sapiens, UniProt Q01543 1-452).
T1 sequence: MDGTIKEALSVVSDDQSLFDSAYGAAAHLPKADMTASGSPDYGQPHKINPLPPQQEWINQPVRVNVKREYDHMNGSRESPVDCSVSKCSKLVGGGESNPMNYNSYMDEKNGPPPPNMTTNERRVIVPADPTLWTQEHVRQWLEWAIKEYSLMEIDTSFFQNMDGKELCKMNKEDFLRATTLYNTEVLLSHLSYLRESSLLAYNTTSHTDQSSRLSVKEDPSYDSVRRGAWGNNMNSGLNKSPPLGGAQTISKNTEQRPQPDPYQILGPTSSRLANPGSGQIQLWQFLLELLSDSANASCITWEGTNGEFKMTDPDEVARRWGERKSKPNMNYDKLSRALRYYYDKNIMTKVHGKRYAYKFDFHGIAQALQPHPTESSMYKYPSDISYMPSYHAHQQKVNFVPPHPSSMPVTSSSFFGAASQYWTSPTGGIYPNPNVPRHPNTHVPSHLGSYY
Particulars: protein: recombinant; tags: N-terminal GST; dsDNA, one strand shown. The method, boiled down: (§1)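 The binding signal reported is, for every hexamer, its read frequency for a factor over its read frequency for the tag-only sample. Reads came from pools of yeast-expressed, GST-fused human transcription factors on glutathione beads, barcoded with DNA and mixed with that sample, which were incubated with 200 nmole of a random double-stranded 16-mer DNA library in Tris/NaCl/DTT/glycerol buffer at room temperature for 30 min. After washing, the pools were crosslinked with 0.1% formaldehyde, proximity-ligated with BsaI/T4 ligase for 1 h at 37 °C, PCR-amplified and sequenced on an Illumina NextSeq500.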

The target in a further experiment is T2, ELK1 (Homo sapiens, UniProt P19419 1-428).
T2 sequence: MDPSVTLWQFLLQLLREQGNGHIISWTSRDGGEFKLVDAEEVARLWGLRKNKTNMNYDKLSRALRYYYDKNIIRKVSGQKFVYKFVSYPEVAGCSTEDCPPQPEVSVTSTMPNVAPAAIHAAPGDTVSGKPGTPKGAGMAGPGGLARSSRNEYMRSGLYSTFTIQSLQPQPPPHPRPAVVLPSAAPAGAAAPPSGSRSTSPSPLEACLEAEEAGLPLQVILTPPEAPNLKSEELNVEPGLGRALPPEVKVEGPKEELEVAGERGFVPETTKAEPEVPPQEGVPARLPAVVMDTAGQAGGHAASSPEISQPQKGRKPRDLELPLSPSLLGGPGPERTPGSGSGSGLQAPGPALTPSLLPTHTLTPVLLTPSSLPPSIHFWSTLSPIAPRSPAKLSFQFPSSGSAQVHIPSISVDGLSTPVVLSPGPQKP
The settings on record: protein: recombinant; tags: N-terminal GST; dsDNA, one strand shown. The method, boiled down:
as §1

The target of a further experiment is T3, GABPA (Homo sapiens, UniProt Q06546 1-454).
T3 sequence: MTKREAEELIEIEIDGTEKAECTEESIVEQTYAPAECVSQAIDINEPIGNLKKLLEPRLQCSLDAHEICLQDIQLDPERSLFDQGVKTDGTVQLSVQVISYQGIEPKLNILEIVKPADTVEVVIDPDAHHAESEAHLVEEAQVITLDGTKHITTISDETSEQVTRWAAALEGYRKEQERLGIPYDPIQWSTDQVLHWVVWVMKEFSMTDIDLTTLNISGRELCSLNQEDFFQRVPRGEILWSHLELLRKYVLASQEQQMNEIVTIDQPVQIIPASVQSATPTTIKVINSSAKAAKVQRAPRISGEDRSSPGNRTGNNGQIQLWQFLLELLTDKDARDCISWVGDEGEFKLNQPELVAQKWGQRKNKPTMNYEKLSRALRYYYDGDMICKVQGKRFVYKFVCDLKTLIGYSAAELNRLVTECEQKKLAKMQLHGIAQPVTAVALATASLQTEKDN
Particulars: protein: recombinant; tags: N-terminal GST; dsDNA, one strand shown. In outline: as §1

The target in another experiment is T4, ERG (Homo sapiens, UniProt P11308 1-479).
T4 sequence: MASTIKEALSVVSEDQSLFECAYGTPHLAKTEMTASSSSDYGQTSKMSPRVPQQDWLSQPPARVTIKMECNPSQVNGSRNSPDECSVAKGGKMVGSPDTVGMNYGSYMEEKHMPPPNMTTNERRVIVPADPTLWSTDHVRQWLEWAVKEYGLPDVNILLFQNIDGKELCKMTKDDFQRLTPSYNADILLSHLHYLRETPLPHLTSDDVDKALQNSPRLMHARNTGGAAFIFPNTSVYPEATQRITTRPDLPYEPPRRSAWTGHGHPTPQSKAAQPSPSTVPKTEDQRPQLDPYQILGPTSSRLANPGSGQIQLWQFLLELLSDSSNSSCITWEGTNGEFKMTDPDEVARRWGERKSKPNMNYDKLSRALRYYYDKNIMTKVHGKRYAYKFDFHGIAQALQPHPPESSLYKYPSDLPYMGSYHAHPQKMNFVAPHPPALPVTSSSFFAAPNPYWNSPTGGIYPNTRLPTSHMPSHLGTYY
The settings on record: protein: recombinant; tags: N-terminal GST; dsDNA, one strand shown. In outline:
as §1

In a further experiment the target is ELF1 (Homo sapiens, UniProt P32519 1-619). Particulars: protein: recombinant; tags: N-terminal GST; dsDNA, one strand shown. The method, boiled down:
as §1

For a further experiment, the target named is T5, EHF (Homo sapiens, UniProt Q9NZC4 1-300).
T5 sequence: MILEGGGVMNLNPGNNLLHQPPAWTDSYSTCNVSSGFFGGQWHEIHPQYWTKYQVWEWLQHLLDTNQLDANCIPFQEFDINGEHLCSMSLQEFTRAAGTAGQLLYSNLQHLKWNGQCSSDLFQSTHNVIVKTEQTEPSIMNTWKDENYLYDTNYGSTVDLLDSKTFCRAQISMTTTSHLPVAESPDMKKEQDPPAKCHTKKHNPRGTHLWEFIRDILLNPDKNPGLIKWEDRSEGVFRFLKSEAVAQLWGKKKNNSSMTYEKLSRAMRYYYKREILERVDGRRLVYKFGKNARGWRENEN
Particulars: protein: recombinant; tags: N-terminal GST; dsDNA, one strand shown. The method, boiled down: as §1

The target of another experiment is SPI1 (Homo sapiens, UniProt P17947 1-270). The settings on record: protein: recombinant; tags: N-terminal GST; dsDNA, one strand shown. In outline:
as §1

In another experiment the target is SPIB (Homo sapiens, UniProt Q01892 1-262). The settings on record: protein: recombinant; tags: N-terminal GST; dsDNA, one strand shown. In outline:
as §1

The next experiment concerns the target ETV5 (Homo sapiens, UniProt P41161 1-510). The settings on record: protein: recombinant; tags: N-terminal GST; dsDNA, one strand shown. The method, boiled down:
as §1

A further experiment deals with HSF1 (Homo sapiens, UniProt Q00613 1-529). Particulars: protein: recombinant; tags: N-terminal GST; chain copies: 3; dsDNA, one strand shown. The method, boiled down: as §1
For a further experiment, the target named is T6, SPIC (Homo sapiens, UniProt Q8N5J4 1-248).
T6 sequence: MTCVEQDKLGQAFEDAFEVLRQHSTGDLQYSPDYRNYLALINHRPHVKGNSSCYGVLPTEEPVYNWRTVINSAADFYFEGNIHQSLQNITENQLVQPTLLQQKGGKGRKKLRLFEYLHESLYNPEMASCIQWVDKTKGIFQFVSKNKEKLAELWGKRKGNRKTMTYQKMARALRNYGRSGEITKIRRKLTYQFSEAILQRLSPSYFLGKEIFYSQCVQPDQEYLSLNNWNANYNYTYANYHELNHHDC
The settings on record: protein: recombinant; tags: N-terminal GST; dsDNA, one strand shown. The method, boiled down:
as §1

In another experiment the target is ELF4 (Homo sapiens, UniProt Q99607 1-663). The settings on record: protein: recombinant; tags: N-terminal GST; dsDNA, one strand shown. In outline:
as §1

The target in a further experiment is T7, ELK4 (Homo sapiens, UniProt P28324-2 1-405).
T7 sequence: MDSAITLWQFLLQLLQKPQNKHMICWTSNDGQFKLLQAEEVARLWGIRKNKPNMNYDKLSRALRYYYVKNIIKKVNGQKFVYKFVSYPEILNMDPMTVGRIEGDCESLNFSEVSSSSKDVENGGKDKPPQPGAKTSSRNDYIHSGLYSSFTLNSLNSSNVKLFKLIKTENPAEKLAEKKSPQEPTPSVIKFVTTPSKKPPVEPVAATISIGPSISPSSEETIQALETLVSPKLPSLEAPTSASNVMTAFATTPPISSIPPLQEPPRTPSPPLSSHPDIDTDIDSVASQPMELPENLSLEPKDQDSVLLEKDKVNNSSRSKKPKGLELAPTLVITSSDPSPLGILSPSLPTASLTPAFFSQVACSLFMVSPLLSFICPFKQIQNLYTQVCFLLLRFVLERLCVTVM
Particulars: protein: recombinant; tags: N-terminal GST; dsDNA, one strand shown. The method, boiled down:
as §1

The target of the next experiment is T8, ETV2 (Homo sapiens, UniProt O00321 1-342).
T8 sequence: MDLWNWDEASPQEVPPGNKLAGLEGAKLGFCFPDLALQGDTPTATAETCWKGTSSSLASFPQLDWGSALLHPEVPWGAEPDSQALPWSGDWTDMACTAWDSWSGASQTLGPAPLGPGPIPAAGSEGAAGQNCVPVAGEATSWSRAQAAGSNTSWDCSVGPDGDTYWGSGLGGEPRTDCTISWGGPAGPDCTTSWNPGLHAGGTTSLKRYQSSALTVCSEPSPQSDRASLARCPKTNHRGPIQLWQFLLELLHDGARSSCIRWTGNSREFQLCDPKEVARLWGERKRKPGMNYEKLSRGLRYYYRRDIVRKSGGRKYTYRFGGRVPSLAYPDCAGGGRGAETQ
Particulars: protein: recombinant; tags: N-terminal GST; dsDNA, one strand shown. In outline:
as §1

Another experiment addresses CRX (Homo sapiens, UniProt O43186 1-299). Particulars: protein: recombinant; tags: N-terminal GST; dsDNA, one strand shown. The method, boiled down: as §1
The target in the next experiment is ETV1 (Homo sapiens, UniProt P50549 1-477). The settings on record: protein: recombinant; tags: N-terminal GST; dsDNA, one strand shown. The method, boiled down:
as §1

Chain of CRX (O43186 whole entry): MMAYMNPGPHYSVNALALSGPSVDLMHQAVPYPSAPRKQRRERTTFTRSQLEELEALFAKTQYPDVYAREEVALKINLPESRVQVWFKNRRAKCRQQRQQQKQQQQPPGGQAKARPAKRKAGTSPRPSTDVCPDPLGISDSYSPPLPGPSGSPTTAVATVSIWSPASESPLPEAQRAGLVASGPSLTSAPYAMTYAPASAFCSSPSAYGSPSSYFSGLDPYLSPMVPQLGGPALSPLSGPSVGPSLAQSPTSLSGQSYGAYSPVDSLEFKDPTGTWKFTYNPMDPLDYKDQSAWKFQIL
Chain of HSF1 (Q00613 whole entry): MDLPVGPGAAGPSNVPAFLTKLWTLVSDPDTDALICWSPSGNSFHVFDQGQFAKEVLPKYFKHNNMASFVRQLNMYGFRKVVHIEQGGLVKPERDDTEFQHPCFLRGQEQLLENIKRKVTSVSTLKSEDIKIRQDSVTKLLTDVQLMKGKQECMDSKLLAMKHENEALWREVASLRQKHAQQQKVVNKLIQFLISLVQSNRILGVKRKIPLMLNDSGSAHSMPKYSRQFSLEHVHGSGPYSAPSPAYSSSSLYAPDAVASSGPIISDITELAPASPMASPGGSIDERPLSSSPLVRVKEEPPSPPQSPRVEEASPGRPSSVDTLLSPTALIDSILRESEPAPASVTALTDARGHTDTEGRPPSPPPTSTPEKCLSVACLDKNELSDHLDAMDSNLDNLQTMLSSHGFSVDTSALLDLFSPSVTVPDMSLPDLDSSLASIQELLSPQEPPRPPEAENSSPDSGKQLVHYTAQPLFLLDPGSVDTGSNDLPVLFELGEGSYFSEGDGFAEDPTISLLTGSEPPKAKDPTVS
Chain of ELF4 (Q99607 whole entry): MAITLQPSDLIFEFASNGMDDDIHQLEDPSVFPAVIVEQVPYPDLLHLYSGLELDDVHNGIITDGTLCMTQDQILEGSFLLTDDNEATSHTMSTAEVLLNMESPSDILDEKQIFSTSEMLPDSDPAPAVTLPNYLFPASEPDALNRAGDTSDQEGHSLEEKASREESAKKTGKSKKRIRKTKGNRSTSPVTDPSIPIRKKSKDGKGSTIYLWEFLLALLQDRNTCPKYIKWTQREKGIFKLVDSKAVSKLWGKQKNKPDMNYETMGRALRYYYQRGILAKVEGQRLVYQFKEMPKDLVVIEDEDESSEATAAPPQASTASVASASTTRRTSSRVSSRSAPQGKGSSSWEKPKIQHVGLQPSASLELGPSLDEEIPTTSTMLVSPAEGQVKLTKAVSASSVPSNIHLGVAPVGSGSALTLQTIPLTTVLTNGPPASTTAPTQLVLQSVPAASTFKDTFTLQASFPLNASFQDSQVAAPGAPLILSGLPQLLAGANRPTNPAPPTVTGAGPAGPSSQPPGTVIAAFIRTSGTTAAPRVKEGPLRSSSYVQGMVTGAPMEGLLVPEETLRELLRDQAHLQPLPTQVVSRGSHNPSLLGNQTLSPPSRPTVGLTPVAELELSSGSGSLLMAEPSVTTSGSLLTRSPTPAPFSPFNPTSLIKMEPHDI
Chain of SPIB (Q01892 whole entry): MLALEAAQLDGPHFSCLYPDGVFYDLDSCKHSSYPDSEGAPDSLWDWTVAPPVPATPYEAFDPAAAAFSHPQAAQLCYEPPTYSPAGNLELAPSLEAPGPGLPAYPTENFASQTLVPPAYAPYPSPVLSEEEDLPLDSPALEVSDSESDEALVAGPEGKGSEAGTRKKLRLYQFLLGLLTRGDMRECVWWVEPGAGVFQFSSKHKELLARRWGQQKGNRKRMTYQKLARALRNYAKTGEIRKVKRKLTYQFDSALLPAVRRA
Chain of ETV5 (P41161 whole entry): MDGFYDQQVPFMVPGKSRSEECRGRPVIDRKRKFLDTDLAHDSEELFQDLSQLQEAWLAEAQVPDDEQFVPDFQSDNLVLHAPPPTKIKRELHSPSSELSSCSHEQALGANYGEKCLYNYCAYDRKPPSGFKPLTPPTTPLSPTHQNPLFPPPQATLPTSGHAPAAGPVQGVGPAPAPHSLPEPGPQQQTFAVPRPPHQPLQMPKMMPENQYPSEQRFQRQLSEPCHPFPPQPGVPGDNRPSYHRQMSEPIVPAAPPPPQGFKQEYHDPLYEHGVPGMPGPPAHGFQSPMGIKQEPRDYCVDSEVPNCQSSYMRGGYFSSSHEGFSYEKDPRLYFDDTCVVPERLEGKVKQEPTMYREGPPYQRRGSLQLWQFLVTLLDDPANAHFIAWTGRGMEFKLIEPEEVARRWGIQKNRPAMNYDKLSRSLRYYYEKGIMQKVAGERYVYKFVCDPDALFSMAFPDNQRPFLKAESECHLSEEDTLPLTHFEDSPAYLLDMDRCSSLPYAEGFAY
Chain of ELF1 (P32519 whole entry): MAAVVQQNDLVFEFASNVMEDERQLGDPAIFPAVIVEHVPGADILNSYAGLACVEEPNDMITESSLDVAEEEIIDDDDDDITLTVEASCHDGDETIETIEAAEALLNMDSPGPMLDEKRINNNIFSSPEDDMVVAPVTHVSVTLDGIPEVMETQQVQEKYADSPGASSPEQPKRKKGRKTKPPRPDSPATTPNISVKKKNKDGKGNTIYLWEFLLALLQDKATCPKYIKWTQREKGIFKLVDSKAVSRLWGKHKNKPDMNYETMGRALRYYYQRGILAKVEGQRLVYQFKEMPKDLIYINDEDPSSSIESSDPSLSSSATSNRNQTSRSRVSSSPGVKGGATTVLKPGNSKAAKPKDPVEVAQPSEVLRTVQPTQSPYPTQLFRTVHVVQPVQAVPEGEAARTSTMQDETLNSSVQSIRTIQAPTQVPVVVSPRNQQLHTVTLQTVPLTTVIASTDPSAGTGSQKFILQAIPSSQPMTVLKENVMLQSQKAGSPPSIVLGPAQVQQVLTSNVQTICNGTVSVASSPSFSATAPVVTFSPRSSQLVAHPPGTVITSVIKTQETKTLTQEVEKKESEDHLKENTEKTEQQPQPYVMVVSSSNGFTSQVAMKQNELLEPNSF
Chain of ETV1 (P50549 whole entry): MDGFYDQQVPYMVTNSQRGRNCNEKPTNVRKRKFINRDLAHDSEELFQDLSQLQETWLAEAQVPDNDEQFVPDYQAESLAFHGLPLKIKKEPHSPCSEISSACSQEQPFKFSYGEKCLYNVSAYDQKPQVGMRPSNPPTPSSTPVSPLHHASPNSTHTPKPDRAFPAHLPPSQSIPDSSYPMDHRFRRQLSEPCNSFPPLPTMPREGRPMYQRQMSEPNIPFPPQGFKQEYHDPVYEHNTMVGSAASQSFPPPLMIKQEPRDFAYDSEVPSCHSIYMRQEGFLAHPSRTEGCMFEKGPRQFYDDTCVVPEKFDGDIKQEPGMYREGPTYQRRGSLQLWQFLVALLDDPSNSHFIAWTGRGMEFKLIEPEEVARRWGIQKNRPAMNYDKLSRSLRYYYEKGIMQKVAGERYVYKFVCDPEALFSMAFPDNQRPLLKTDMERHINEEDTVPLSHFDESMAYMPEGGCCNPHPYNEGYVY

For the sequence TTAGCG, the binding signal was 1.05 fold enrichment (6-mer frequency, TF over GST control) in the experiment with FLI1; 1.04 fold enrichment (6-mer frequency, TF over GST control) with ELK1; 1.03 fold enrichment (6-mer frequency, TF over GST control) in the experiment with GABPA; 1.05 fold enrichment (6-mer frequency, TF over GST control) with ERG; 1.09 fold enrichment (6-mer frequency, TF over GST control) in the experiment with ELF1; 1.06 fold enrichment (6-mer frequency, TF over GST control) in the experiment with EHF. Also, the binding signal with SPI1 was 1 fold enrichment (6-mer frequency, TF over GST control); in the experiment with SPIB, 1.13 fold enrichment (6-mer frequency, TF over GST control); with ETV5, 1 fold enrichment (6-mer frequency, TF over GST control); with HSF1, 1.49 fold enrichment (6-mer frequency, TF over GST control); in the experiment with SPIC it was 1.03 fold enrichment (6-mer frequency, TF over GST control); in the experiment with ELF4, 1.14 fold enrichment (6-mer frequency, TF over GST control). Further, the binding signal with ELK4 is 1.05 fold enrichment (6-mer frequency, TF over GST control); with ETV2, 1.14 fold enrichment (6-mer frequency, TF over GST control); in the experiment with CRX, 2.24 fold enrichment (6-mer frequency, TF over GST control); in the experiment with ETV1 it was 1.07 fold enrichment (6-mer frequency, TF over GST control).
